The results in this text go back to PubChem BioAssay (NCI).

Values joined by “and” are separate entries in the source; they are usually repeats but may differ in a detail not shown here. Equal values may be shown once. This is part of a sample that, as a whole, favours compounds with a hit. Of some 83,000 tested, about 20% had one in any assay.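 The test compound was applied at a single concentration to cells in 96-well plates for 48 hours, and percent growth was recorded.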 Active and inactive are the calls of the source. How the source made its calls: active means growth percent below 10; inactive means the rest.

Test in all cases: NCI-60 one-dose screen, 48 h (100 = growth as untreated, 0 = no growth, -100 = all killed)
Assay [1] relates to NCI-H23 lung.
Assay [2] relates to NCI-H226 lung.
The test system of assay [3] is NCI-H322M lung.
Assay [4] concerns HOP-62 NSCLC.
Assay [5] deals with NCI-H460 lung.
Assay [6] has as its system HOP-92 NSCLC.
The test system of assay [7] is NCI-H522 lung. Particulars: 10 µM unless noted.
The test system of assay [8] is A549/ATCC NSCLC.
The subject of assay [9] is 786-0 renal.
For assay [10], the system named is COLO 205 colon.

On to `CCC(=O)Sc1ccccc1C(=O)Nc1ccc(Cl)cc1`, for which the growth was 46.1% (inactive) in assay [1] (10 µM unless noted); 52.7% (inactive) in assay [2] (10 µM unless noted); 55.4% (inactive) in assay [3] (10 µM unless noted); 76.5% (inactive) in assay [4] (10 µM unless noted); 34.5% (inactive) in assay [5] (10 µM unless noted); 16.3% (inactive) in assay [6] (10 µM unless noted). Further, the growth was 67.3% (inactive) in assay [7], 76.5% (inactive) in [8] (10 µM unless noted), 57% (inactive) in [9] (10 µM unless noted) and 84.7% (inactive) in [10] (10 µM unless noted).

Consider `CC1SC(=S)N(c2ccc(Cl)cc2)C1=O` (configuration not stated), for which the growth in assay [1] (10 µM unless noted) was 104% (inactive) and 92.2% (inactive); in assay [2] (10 µM unless noted), 92.9% (inactive) and 97.2% (inactive); in assay [3] (10 µM unless noted) it was 89.5% (inactive) and 89.8% (inactive); in assay [4] (10 µM unless noted) it was 92.4% (inactive) and 92.7% (inactive); in assay [5] (10 µM unless noted), 100% (inactive) and 108% (inactive); in assay [6] (10 µM unless noted) it was 77.6% (inactive). Moreover, the growth was 89.8% (inactive) in assay [7]; 93.8% (inactive) and 95.7% (inactive) in assay [8] (10 µM unless noted); 91.5% (inactive) and 93.1% (inactive) in [9] (10 µM unless noted); 124% (inactive) and 107% (inactive) in assay [10] (10 µM unless noted).

For `CN(C)C(=O)c1ccc(SC(=S)NCc2ccccc2)cc1`, the growth was 109% (inactive) in assay [1] (10 µM); 5.21% (active) in assay [1] (100 µM); 112% (inactive) in assay [2] (10 µM); 102% (inactive) in assay [2] (100 µM); 110% (inactive) in assay [3] (10 µM); 58.2% (inactive) in assay [3] (100 µM). Moreover, the growth in [4] (10 µM) is 107% (inactive); in assay [4] (100 µM) it was 46.5% (inactive); in assay [5] (10 µM) it was 105% (inactive); in [5] (100 µM) it was 8.96% (active); in [6] (10 µM unless noted), -10.3% [100 µM] (active); in [7] it was -48.7% [100 µM] (active). In addition, the growth in assay [8] (10 µM) is 105% (inactive); in [8] (100 µM), 34.4% (inactive); in assay [9] (10 µM) it was 109% (inactive); in [9] (100 µM) it was -17.6% (active); in [10] (10 µM), 101% (inactive); in [10] (100 µM), -11.4% (active).

As to `N#CSCC(=O)c1ccc(Cl)cc1`, the growth in assay [1] (10 µM unless noted) was 9.41% (active); in assay [2] (10 µM unless noted), 65.8% (inactive); in assay [3] (10 µM unless noted) it was 71.7% (inactive); in [4] (10 µM unless noted), 45.1% (inactive); in assay [5] (10 µM unless noted), 33.5% (inactive); in assay [6] (10 µM unless noted) it was -3.98% (active). Also, the growth in assay [7] was 50.6% (inactive); in assay [8] (10 µM unless noted), 87.1% (inactive); in [9] (10 µM unless noted) it was 22.3% (inactive); in [10] (10 µM unless noted), 90.3% (inactive).

For `Cc1ccc2c(ccc3c[n+]4c5ccccc5ccc4n32)c1`, the growth in assay [1] (10 µM unless noted) is 10.4% (inactive); in [2] (10 µM unless noted), 7.48% (active); in assay [3] (10 µM unless noted) it was 12.7% (inactive); in [4] (10 µM unless noted), 0.81% (active); in assay [5] (10 µM unless noted), 1.99% (active); in assay [6] (10 µM unless noted), -11.1% (active). Further, the growth is -33.4% (active) in assay [7], 4.82% (active) in assay [8] (10 µM unless noted), 27.4% (inactive) in assay [9] (10 µM unless noted) and -34.2% (active) in [10] (10 µM unless noted).

For the compound `COc1ccc(N=N/N=c2\sc3cc(OC)ccc3n2C)cc1`, the growth in [1] (10 µM unless noted) is 79.6% (inactive); in assay [2] (10 µM unless noted), 81.8% (inactive); in [3] (10 µM unless noted), 83.9% (inactive); in assay [4] (10 µM unless noted) it was 86.4% (inactive); in assay [5] (10 µM unless noted) it was 94.9% (inactive); in assay [6] (10 µM unless noted) it was 71.2% (inactive). Moreover, the growth in assay [7] was 73.8% (inactive); in assay [8] (10 µM unless noted), 69.8% (inactive); in assay [9] (10 µM unless noted), 105% (inactive); in assay [10] (10 µM unless noted), 92.2% (inactive).

Take `O=C(Nc1c(Cl)cccc1Cl)Oc1cccc2cccnc12`: the growth in assay [1] (10 µM) was 36.5% (inactive); in assay [1] (100 µM), 20.2% (inactive); in assay [2] (10 µM), 66.1% (inactive); in assay [2] (100 µM), 13.9% (inactive); in [3] (10 µM), 23.7% (inactive); in assay [3] (100 µM), 25% (inactive). Also, the growth in assay [4] (10 µM) was 47.5% (inactive); in assay [4] (100 µM), 28.8% (inactive); in assay [5] (10 µM) it was 27.1% (inactive); in assay [5] (100 µM), 9% (active); in [6] (10 µM) it was 53.2% (inactive); in assay [6] (100 µM) it was 23.2% (inactive). The growth is -4.33% [100 µM] (active) in [7]; 38% (inactive) in assay [8] (10 µM); 18.2% (inactive) in [8] (100 µM); 72% (inactive) in assay [9] (10 µM); 31.3% (inactive) in assay [9] (100 µM); 52.4% (inactive) in [10] (10 µM). Moreover, in [10] (100 µM), the growth was 92.8% (inactive).

On to `Cc1ccc(N=C=C(c2ccccc2)c2ccccc2)cc1`, for which the growth was 81% (inactive) in assay [1] (10 µM unless noted); 90.3% (inactive) in assay [2] (10 µM unless noted); 98.1% (inactive) in assay [3] (10 µM unless noted); 104% (inactive) in assay [4] (10 µM unless noted); 97.3% (inactive) in [5] (10 µM unless noted); 79.2% (inactive) in assay [6] (10 µM unless noted). Moreover, the growth in assay [7] was 76% (inactive); in assay [8] (10 µM unless noted), 97.5% (inactive); in assay [9] (10 µM unless noted), 70.1% (inactive); in assay [10] (10 µM unless noted), 114% (inactive).

On to `N#CSCc1ccc(Cl)c(CSC#N)c1`, for which the growth is 40.4% (inactive) in assay [1] (10 µM unless noted); 74.2% (inactive) in assay [2] (10 µM unless noted); 98.7% (inactive) in [3] (10 µM unless noted); 74% (inactive) in assay [4] (10 µM unless noted); 16.3% (inactive) in assay [5] (10 µM unless noted); -4.43% (active) in [6] (10 µM unless noted). The growth in [7] was 13.7% (inactive); in [8] (10 µM unless noted) it was 35.5% (inactive); in [9] (10 µM unless noted) it was 32.1% (inactive); in [10] (10 µM unless noted), -7.52% (active).

As to `CCC(c1cccc(O)c1)C(CC)c1cccc(O)c1` (configuration not stated), the growth in assay [1] (10 µM unless noted) is 78.7% (inactive); in assay [2] (10 µM unless noted) it was 82.7% (inactive); in [3] (10 µM unless noted), 59.5% (inactive); in assay [4] (10 µM unless noted) it was 83.8% (inactive); in assay [5] (10 µM unless noted), 59.4% (inactive); in assay [6] (10 µM unless noted), 57% (inactive). In addition, the growth in [7] is 56.3% (inactive); in assay [8] (10 µM unless noted), 67.8% (inactive); in [9] (10 µM unless noted), 74.8% (inactive); in assay [10] (10 µM unless noted) it was 61.9% (inactive).
